Reference: PubChem BioAssay AID977607 (Broad Institute, 2014)
The campaign covered roughly 1,500 compounds. About 460 (31%) were called active. Roughly 1% stayed inconclusive and do not appear here.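 How the source made its calls: active means curve reaches 40% activation over neutral controls at an AC40 no higher than the top valid tested concentration; inconclusive means no clear call, values can overlap the other calls; inactive means signal moving opposite to the expected increase, and the rest.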 Only a sample is shown. Results with a measured potency or affinity are listed apart.

Test: activators of glucose-dependent insulin secretion, dose response, cell-based, INS-1E, Gaussia luciferase, luminescence, cherry-pick, set 2 (AID 977607);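 further: 0% = median of the plate neutral control wells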
Conditions: INS-1E GLuc insulin secretion reporter, 2-3 h, hits give high values; at 35 µM, 100% = signal doubled over neutral wells unless noted

Max activation, inactive:
COc1ccc(-c2nc3cccc(C)n3c2NCc2ccco2)cc1OC -14.6% [at 1.2 µM, 100% = signal doubled over neutral wells]
CN(C)c1ccc(CC(=O)N2CCCCC2c2cc(C(=O)Nc3ccccc3Cl)no2)cc1 (centres undefined) -48.9%
CCCc1c(C)c2ccc(OCC(C)=O)cc2oc1=O -16.6% [at 0.005 µM, 100% = signal doubled over neutral wells]
CCOC(=O)N1CCN(S(=O)(=O)c2ccc3c4c(cccc24)C(=O)N3)CC1 37.4% [at 0.42 µM, 100% = signal doubled over neutral wells]
C[C@H]1CN([C@@H](C)CO)C(=O)c2cc(C#CCc3ccccc3)cnc2O[C@@H]1CN(C)C(=O)C1CC1 -42.9%
C[C@H](CO)N1C[C@H](C)[C@@H](CN(C)C(=O)Cc2ccccn2)Oc2cc(C#C[C@@H](C)O)ccc2S1(=O)=O -20.3% [at 0.135 µM, 100% = signal doubled over neutral wells]
C[C@@H]1CN([C@H](C)CO)C(=O)Cc2cc(NC(=O)CCCN(C)C)ccc2O[C@H]1CN(C)Cc1ccc(-c2ccccc2)cc1 19.8%
C[C@@H]1CN([C@@H](C)CO)C(=O)CCCn2nncc2CO[C@H]1CN(C)Cc1ccccc1 -19.1% [at 0.015 µM, 100% = signal doubled over neutral wells]
O=C(Cn1cnc2c(OCc3ccccc3)ncnc21)NCc1ccccn1 17.4% [at 0.135 µM, 100% = signal doubled over neutral wells]
Cc1c(C)n(CCCN(C)C)c2ncnc(Nc3ccccc3)c12 -20.1% [at 11 µM, 100% = signal doubled over neutral wells]
Cc1ccc(F)cc1NC(=O)c1sc2ncn(CC(=O)N3CCN(c4ccccn4)CC3)c(=O)c2c1C -38%
Cc1ccc(/C=N/n2c(-c3cccnc3)n[nH]c2=S)s1 -11.8% [at 1.2 µM, 100% = signal doubled over neutral wells]
COc1ccc(/C=N/n2c(-c3n[nH]c4c3CCC4)n[nH]c2=S)cc1OC -27.2% [at 0.0016 µM, 100% = signal doubled over neutral wells]
S=c1[nH]nc(-c2ccccc2)n1/N=C/c1c[nH]c2ccccc12 30.5% [at 0.005 µM, 100% = signal doubled over neutral wells]
C=CCN=c1sc(C(=O)OC)cc(=O)n1CC=C 27.6% [at 11 µM, 100% = signal doubled over neutral wells]
Cc1ccc(F)cc1-c1nc(NC(C)C)nc2cc(-c3ccccc3)sc12 -27.5% [at 11 µM, 100% = signal doubled over neutral wells]
COc1ccc(CCNC(=O)CN2c3cccc4cccc(c34)S2(=O)=O)cc1OC 39.7%
O=C(Nc1cccnc1)/C(N=Nc1cccnc1)=C(\O)c1ccccc1 -11.7% [at 0.42 µM, 100% = signal doubled over neutral wells]
O=C(NCc1ccccc1)C(c1ccncc1)n1c(=O)c(-c2ccccc2)nc2ccccc21 (centres undefined) -12.6% [at 1.2 µM, 100% = signal doubled over neutral wells]
O=C(OC1CCOC1=O)c1cc(-c2ccc(Cl)cc2)nc2ccccc12 (centres undefined) 34.2% [at 3.8 µM, 100% = signal doubled over neutral wells]
COc1cc(C)c(C)cc1S(=O)(=O)N1CCCCC1c1cccnc1 (centres undefined) 13% [at 1.2 µM, 100% = signal doubled over neutral wells]
CCc1nc2ccc(C(=O)NCCCN(C)C)cn2c1N(C)Cc1ccc(OC)cc1 -28.3% [at 0.046 µM, 100% = signal doubled over neutral wells]
COC(=O)C1=C(C)NC(=S)NC1c1cccc(OC)c1 (centres undefined) -19.4% [at 0.046 µM, 100% = signal doubled over neutral wells]
CC1CN(S(=O)(=O)c2cc(C(=O)NC(C)c3cccnc3)ccc2Cl)CC(C)O1 (centres undefined) -33%
O=C1c2[nH]nc(-c3ccccc3)c2C(c2ccccc2)N1c1ccccc1 (centres undefined) -31.9%
COc1ccccc1CNC(=O)CCNS(=O)(=O)c1ccc2[nH]c(=O)oc2c1 -23% [at 0.015 µM, 100% = signal doubled over neutral wells]
COC(=O)c1cc(S(=O)(=O)NCC2CCN(Cc3cc(C)ccc3C)CC2)c[nH]1 -22.8% [at 11 µM, 100% = signal doubled over neutral wells]
O=C(c1ccco1)N1CCN(C2CN(Cc3ccccc3)S(=O)(=O)C2)CC1 (centres undefined) 13.2% [at 0.135 µM, 100% = signal doubled over neutral wells]
Cc1[nH]n(-c2ccc(Br)cc2)c(=O)c1/C=N/NC(=O)c1ccccc1 -37.8%
Cn1cc(Br)c(C(=O)NNC(=O)c2ccccc2)n1 -8.88% [at 0.015 µM, 100% = signal doubled over neutral wells]
O=C(Nc1cccnc1Cl)C1=NN(c2ccccc2)C(=O)CC1 -19.3% [at 0.42 µM, 100% = signal doubled over neutral wells]
Cn1c(=O)[nH]c(=O)c2c1nc(N1CCCCC1)n2C/C=N/Nc1ccc(C(=O)O)cc1 40.2% [at 0.0016 µM, 100% = signal doubled over neutral wells]
C/C=C/Cn1c(N2CCCCCC2)nc2c1c(=O)[nH]c(=O)n2C 53.5%
C[C@@H]1CC2=C(C(=O)OC(C)(C)O2)[C@H](c2ccc(Cl)cc2)O1 -23% [at 0.42 µM, 100% = signal doubled over neutral wells]
Cc1nc2ccccc2c2oc(C(=O)N3CCCC(C)C3)cc12 (centres undefined) -8.46% [at 11 µM, 100% = signal doubled over neutral wells]
CCOC(=O)Cc1csc(NC(=O)c2ccc(OC)c(OC)c2)n1 24.7%
COc1ccc(CCNC(=O)Cc2ccc3c(c2)OCO3)cc1OC -22.4% [at 0.42 µM, 100% = signal doubled over neutral wells]
Cc1c(C(=O)N(C)CCc2cnn(C)c2)oc2c(F)cccc12 -14.1% [at 3.8 µM, 100% = signal doubled over neutral wells]
CC(=O)Nc1ccc(S(=O)(=O)Nc2ccc3c(c2)n(C)c(=O)n3C)c(C)c1 -23.1%
CCCCn1c(=O)n(C)c(=O)c2c3c(sc21)COC(C)(C)C3 -17% [at 0.015 µM, 100% = signal doubled over neutral wells]
O=C(NCc1cccnc1)c1cccc(S(=O)(=O)NCc2ccccc2)c1 -24% [at 0.0016 µM, 100% = signal doubled over neutral wells]
COc1ccc(C(=O)Nc2ccccc2C(=O)NCc2cccnc2)cc1OC 42.3% [at 0.42 µM, 100% = signal doubled over neutral wells]
c1ccc(CCN2CCN=C2Nc2ccccc2)cc1 -31.5% [at 0.42 µM, 100% = signal doubled over neutral wells]
CN(C)C=NC(=O)c1ccc(N2CCN(c3ncc(C(F)(F)F)cc3Cl)CC2)cc1 -20.4% [at 11 µM, 100% = signal doubled over neutral wells]
CN(C)c1nc(=NCc2cccs2)ss1 -34.9% [at 11 µM, 100% = signal doubled over neutral wells]
CCCc1cc(=O)oc2cc(OCC(=O)NC3CCN(Cc4ccccc4)CC3)ccc12 -23.5%
CNC(=O)C1CC(=O)N(c2ccc(OCC(=O)Nc3ccccc3)cc2)C1 (centres undefined) -14.9% [at 0.135 µM, 100% = signal doubled over neutral wells]
COc1cc2[nH]c3c(Cl)ncnc3c2cc1OC -29.3% [at 3.8 µM, 100% = signal doubled over neutral wells]
CCCn1c(=O)c(C(=O)NCc2ccccc2)c(O)c2ccccc21 -28%
O=C(CCc1nc2ccccc2c(=O)[nH]1)NNC(=O)c1cccc(Cl)c1 -14.7% [at 0.015 µM, 100% = signal doubled over neutral wells]
COc1ccnc(N2CCN(c3cccc(C(F)(F)F)c3)CC2)c1C#N 81.3%
CN(C)CCCN(C(=O)c1ccco1)c1nc2c(F)cccc2s1 -22.6% [at 0.015 µM, 100% = signal doubled over neutral wells]
CCOc1ccc2ccc(OCC)c(/C=N/n3cnnc3)c2c1 -33.7%
Cc1cc2cc(C#N)c(N3CCOCC3)nc2cc1Cl -10.5% [at 0.015 µM, 100% = signal doubled over neutral wells]
